# Data taken from PubChem BioAssay (NCI).
# The panel holds about 83,000 compounds, 20% with a hit somewhere; the sample as a whole holds those more often.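 Note: values are percent growth. 100 is the growth of untreated cells, values between 100 and 0 indicate rising inhibition; between -100 and 0 indicates cell death.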 The source made the active and inactive calls. How the source made its calls: active means growth percent below 10; inactive means the rest.
# Tested on: HS 578T breast
# Test: NCI-60 one-dose screen, 48 h (100 = growth as untreated, 0 = no growth, -100 = all killed)
# Conditions: 10 µM unless noted
row,Structure (SMILES),growth
1,COc1cc(C2C3=C(COC3=O)N(CCO)c3cc4c(cc32)OCCO4)cc(OC)c1OC (stereo not given),-4.92% (active)
2,CC12CCC(/C(=C/NNc3ccc([N+](=O)[O-])cc3[N+](=O)[O-])C1=O)C2(C)C (stereo not given),110% (inactive)
3,CCn1cc(C(=O)N/N=C/c2ccc(Br)cc2)c(=O)c2cc(F)c(N3CCNC(C)C3)c(F)c21 (stereo not given),73% (inactive)
4,O=C(CSc1nnc2sc(Nc3cccc(Cl)c3)nn12)c1ccc(F)cc1,97.4% (inactive)
5,C#CC#CC#CC#CC#CC#CC#CC#CCC1OCC(COC(=O)O[C@@H](C(=O)O[C@H]2C[C@@]3(O)[C@@H](OC(=O)c4ccccc4)[C@@H]4[C@]5(OC(C)=O)CO[C@@H]5C[C@H](O)[C@@]4(C)C(=O)[C@H](OC(C)=O)C(=C2C)C3(C)C)[C@@H](NC(=O)c2ccccc2)c2ccccc2)O1 (stereo not given in full),-4.44% (active)

# Tested on: NCI/ADR-RES ovarian
# Test: as above
# Conditions: 10 µM unless noted
row,Structure (SMILES),growth
1,O=S(=O)(c1ccccc1)N1CCCN(c2nc(-c3ccccc3)nc3nc(-c4ccccc4)oc23)CC1,104% (inactive)
2,Clc1ccc(-c2cn3ccsc3n2)c(Cl)c1Cl,99.6% (inactive)
3,O=C(CN1C(=O)/C(=C/c2ccco2)SC1=S)NCCc1c[nH]c2ccc(F)cc12,99.1% (inactive)
4,COc1cc(C2C3=C(COC3=O)N(CCO)c3cc4c(cc32)OCCO4)cc(OC)c1OC (stereo not given),48.2% (inactive)
5,N/C(=N\c1nc2ccccc2s1)NC(=NC1CCCCC1)NC1CCCCC1,15% (inactive)
6,CC(O)c1ncc(/C=C2\SC(=S)N(Cc3ccccc3)C2=O)s1 (stereo not given),99.5% (inactive)
7,COc1ccc2nc3ccccc3c(NCc3ccc(F)cc3)c2c1,15.1% (inactive)
8,COc1cc(-c2cc(-c3ccc(Nc4ncnc5cc(Cl)ccc45)cc3)nc(N3CCN(C)CC3)n2)cc(OC)c1OC,85.3% (inactive)
9,O=C(Nc1cccnc1Nc1ccc(Cl)cc1)c1cn(Cc2ccc(F)cc2)nn1,96.2% (inactive)
10,N#Cc1c(NC(=O)c2cccs2)[n+]([O-])c2ccc(Cl)cc2[n+]1[O-],99.2% (inactive)
11,CCOC(=O)/C=C/c1c(C)[nH]c(=O)[nH]c1=O,81.9% (inactive)
12,COc1ccc(C2C3=C(COC3=O)N(CCO)c3cc4c(cc32)OCCO4)cc1OC (stereo not given),65.4% (inactive)
13,CN1CCN(c2ccc3c(c2)nc(NNC(=O)c2cnccn2)c2cccn23)CC1,16.9% (inactive)
14,C=CCOC(=O)C1=C(C)NC(=O)NC1c1c(Cl)n(C)c2ccccc12 (stereo not given),99.2% (inactive)
15,COc1ccc(Cl)cc1Nc1nc(C(F)(F)F)ccc1C(=O)N/N=C/c1ccccc1Cl,0.235% (active)
16,N#Cc1c(-c2ccccc2)nc2c(c(-c3ccccc3)nn2-c2ccccc2)c1-c1ccc(N2CCOCC2)cc1,94.6% (inactive)
17,O=C(CCCCCCCCC(=O)N/N=C\c1cc(Cl)ccc1O)N/N=C\c1cc(Cl)ccc1O,17.4% (inactive)
18,CC12CCC(/C(=C/NNc3ccc([N+](=O)[O-])cc3[N+](=O)[O-])C1=O)C2(C)C (stereo not given),76.5% (inactive)
19,Nc1ccc([N+](=O)[O-])cc1N=C/C=C/c1ccccc1,50.9% (inactive)
20,CC1CN=C(c2cccc(-c3ccc(-c4ccccc4)o3)c2)N1 (stereo not given),28.3% (inactive)

row,Structure (SMILES),growth
1,CCCCc1oc2ccccc2c1C(=O)c1ccc(O)cc1,76.1% (inactive)
2,Cc1cc2oc(=O)cc(CP(=O)(O)O)c2cc1O,105% (inactive)
3,CCOC(=O)C1=C(C)N=C2SC=C(c3ccccc3)N2[C@H]1c1cn[nH]c1-c1ccc(Cl)cc1,69.4% (inactive)
4,CCN1C(=S)N(CC)C2C1NC(=S)N2/N=C/C=C/c1ccccc1OC (stereo not given),-9.38% (active)
5,CC(=O)N/C(=C1/OC(C(O)C(O)C(O)CO)CN1C)[P+](c1ccccc1)(c1ccccc1)c1ccccc1 (stereo not given),101% (inactive)
6,CCn1cc(C(=O)N/N=C/c2ccc(Br)cc2)c(=O)c2cc(F)c(N3CCNC(C)C3)c(F)c21 (stereo not given),83.3% (inactive)
7,CCNc1nc(-c2ccc(F)cc2)c(C#N)c(=O)n1C,67.1% (inactive)
8,C(/C=C/c1ccccc1)=Nc1ccc(CCc2ccc(N=C/C=C/c3ccccc3)cc2)cc1,80.9% (inactive)
9,O=C(N/N=C/c1ccc([N+](=O)[O-])cc1)c1ccc2nc(-c3ccc(Cl)cc3)[nH]c2c1,77.3% (inactive)
10,Fc1ccc(CNc2c3ccccc3nc3ccccc23)cc1,29.7% (inactive)
11,O=C(CSc1nnc2sc(Nc3cccc(Cl)c3)nn12)c1ccc(F)cc1,96.4% (inactive)
12,Cn1c(=O)c2c(nc(NC3=NS(=O)(=O)c4ccccc43)n2Cc2ccccc2)n(C)c1=O,103% (inactive)
13,O=c1nc(Nc2nc3ccccc3s2)[nH]c(=O)c2ccccc12,103% (inactive)
14,c1ccc2cc(Cn3c[n+](Cc4ccc5ccccc5c4)c4ccccc43)ccc2c1,91.2% (inactive)
15,Cc1[nH]c(/C=C/C(=O)c2ccc(C(F)(F)F)c(F)c2)c(C)c1C(=O)NCC(C)C,98.9% (inactive)
16,O=C(Nc1cccc(NC(=O)C2CCCCC2)c1)c1ccccn1,93.8% (inactive)
17,CCOC(=O)c1c2c(n3ccccc13)C(=O)c1ncccc1C2=O,4.98% (active)
18,COc1ccc(C(c2cc(OC)c(OC)c(OC)c2)N2CCN(Cc3ccccc3)CC2)cc1 (stereo not given),61.6% (inactive)
19,CN(C)c1ccc(/C=C2/C=C(c3ccccc3)OC2=O)cc1,73.1% (inactive)
20,C#CC#CC#CC#CC#CC#CC#CC#CCC1OCC(COC(=O)O[C@@H](C(=O)O[C@H]2C[C@@]3(O)[C@@H](OC(=O)c4ccccc4)[C@@H]4[C@]5(OC(C)=O)CO[C@@H]5C[C@H](O)[C@@]4(C)C(=O)[C@H](OC(C)=O)C(=C2C)C3(C)C)[C@@H](NC(=O)c2ccccc2)c2ccccc2)O1 (stereo not given in full),93.5% (inactive)
